# An excerpt weighted towards active compounds, which were near 4.7% of everything screened.
# GPR32 ag: activates human resolvin D1 receptor GPR32. O75388. CHO-K1 GPR32 beta-arrestin PathHunter luminescence, 90 min; zero percent set by DMSO-only wells. activation, % at 76.9 µM. hit rate 2.5% among 48,000;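 active = activation of at least 60% and not above a set upper limit, about 1 call in 100 departs from these limits; inconclusive = activation of 40% to 60%, or above that upper limit; inactive = activation under 40%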; also: 0% is about no effect
#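 CHO-K1 cells stably expressing ProLink-tagged GPR32 and Enzyme Activator-tagged beta-arrestin were seeded at 2,500 cells/well overnight, exposed to compounds for 90 min at 37 °C, then read by beta-Gal complementation chemiluminescence after 1 h detection reagent.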
# HTT prom inh: inhibitors of huntingtin promoter activity. hit rate 0.93% among 48,000. AID 1508623. Potency, µM (series often up to 57.5 µM), for the others: at the highest dose activity change, negative = inhibition, hits mostly inhibitors. HEK293 HTT promoter firefly luciferase reporter, 24 h; also: potency is read from the fitted curve at half-maximal effect; nearly all actives have a fitted effect of over 50% in size
#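 Quantitative HTS used concentration series of up to 57.5 uM final on HEK293 luciferase reporter cells, 24 h at 37 degrees C. Readout was Dual-Glo firefly luminescence.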
# FH mod: Identification of activators of human fumarate hydratase by quantitative high-throughput screening; FH coupled MDH/diaphorase resazurin fluorescence, 15 min; Potency, µM (titrated, usually from 79.9 µM), for inactives: top-dose activity change, negative = inhibition, usual class: inhibitors; hit rate 0.22% among 54,000; AID 1347055, 2019; also: potency is read from the fitted curve at half-maximal effect; % is scaled to controls: 0 for no effect and ±100 for the full control effect; the screen sought activators but most active calls are inhibition curves; nearly all actives have a fitted effect of over 45% in size
# Target sequence (P07954 whole entry, looked up): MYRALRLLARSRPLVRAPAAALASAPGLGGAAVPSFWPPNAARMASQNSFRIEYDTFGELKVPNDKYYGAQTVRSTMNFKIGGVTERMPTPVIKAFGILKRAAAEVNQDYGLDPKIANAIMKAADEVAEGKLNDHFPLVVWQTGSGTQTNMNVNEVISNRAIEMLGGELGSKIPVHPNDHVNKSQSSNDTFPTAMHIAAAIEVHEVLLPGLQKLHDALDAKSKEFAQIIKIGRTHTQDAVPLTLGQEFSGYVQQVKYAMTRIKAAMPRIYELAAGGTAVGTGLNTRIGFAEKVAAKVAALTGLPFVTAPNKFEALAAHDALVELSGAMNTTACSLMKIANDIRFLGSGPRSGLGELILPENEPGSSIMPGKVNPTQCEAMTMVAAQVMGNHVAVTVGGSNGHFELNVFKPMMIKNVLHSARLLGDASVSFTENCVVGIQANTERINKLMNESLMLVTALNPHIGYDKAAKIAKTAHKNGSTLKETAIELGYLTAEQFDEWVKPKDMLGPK
# HTT-AS promoter: HTT-AS promoter activation | HEK293 HTT-AS promoter firefly luciferase reporter, 24 h; response scale: percent change from vehicle, -100% = no light | Potency, µM (top dose mostly 57.5 µM), for the others: at the top dose activity change, positive = activation, most hits filed as activators | hit rate 0.24% among 48,000 | AID 1508624; also: potency is read from the fitted curve at half-maximal effect; nearly all actives have a fitted effect of over 55% in size
#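 Firefly luciferase readout (Dual-Glo, 10 min RT) after 24 h, 37 °C compound exposure (final up to 57.5 uM) of HEK293 reporter cells cultured 24 h beforehand; PTC124 at 50 uM final as control inhibitor; activity scaled vehicle 0%, zero RLU -100%.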
# NTMT1 inh: inhibitors of human N-terminal methyltransferase NTMT1. NTMT1 MTase-Glo SAH luminescence, purified enzyme. Potency, µM (series often up to 114 µM), inactives show top-dose activity change, negative = inhibition, most hits filed as inhibitors. hit rate 2.5% among 59,000;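 also: potency is read from the fitted curve at half-maximal effect; plate controls were DMSO vehicle for no effect and no enzyme for full effect; nearly all actives have a fitted effect of over 65% in size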
# Active calls of the source: *; ? = inconclusive; / = not tested or not shown; ! = not active in a repeat; [ ] = dose if it differs, or a comment. Unless noted, calls follow the shape of the dose curve; as a rule, active = well fitted curve in the direction sought with a large enough effect; inconclusive = small, poorly fitted or top-dose-only effect, or another doubt; inactive = no such curve, though single readings can be large; an effect the other way counts as inactive or inconclusive.
SMILES,GPR32 ag,HTT prom inh,FH mod,HTT-AS promoter,NTMT1 inh
CCN(CC)c1ccc(C(=C2C=CC(=[N+](CC)CC)C=C2)c2cc(S(=O)(=O)O)ccc2S(=O)(=O)[O-])cc1,-78,?,-23%[53.3 µM],-56%,28µM*
CCOc1ccc(NC(=O)N2CCN(c3ccc(Cl)c(Cl)c3)CC2)cc1,5,?,-1%,-23%,-14%
O=C(CCC1N=C2c3ccccc3N=C(SCc3ccc(F)cc3)N2C1=O)NCCc1ccccc1 (centres undefined),-34,-29%,-21%,-38%,-1%
CCOc1ccc(-c2cc(CCCC(=O)NCCc3ccc(Cl)cc3)no2)cc1,1,1.8µM*,-3%,-73%,?
Cc1ccc(NS(=O)(=O)c2ccc(-n3cccn3)cc2)c(Br)c1,72*,?,-13%,-36%,1%
C[C@@H](OC[C@@]1(c2ccccc2)CC[C@]2(CCC(=O)N2)CN1)c1cc(C(F)(F)F)cc(C(F)(F)F)c1,/,/,/,/,-12%
CC(=O)c1cc2c(cc1N/C(=N/S(=O)(=O)c1ccc(F)cc1)c1ccccc1)OCO2,-4,-11%,4%,-10%,19%
O=C(NCCc1csc(-c2ccc(F)cc2)n1)c1ccco1,109*,-12%,5%,-4%,-26%
CC1CCC2(C(=O)O)CCC3(C)C(=CCC4C5(C)CCC(OC(=O)/C=C/c6ccccc6)C(C)(C)C5CCC43C)C2C1C (centres undefined),/,/,1%[20.6 µM],/,2%[12.6 µM]
O=C1N(Cc2ccccc2Cl)c2ccccc2C1(O)c1c[nH]c2ccccc12 (centres undefined),84*,?,?,-39%,0%
Nc1c(C(=O)Nc2ccc(C(F)(F)F)cc2)sc2nc(-c3cccs3)ccc12,71*,6%,-4%,-9%,8%
CCCCOc1nc(N)c2c(n1)N(Cc1cccc(CN3CCCC3)c1)CC(=O)N2,/,/,1%,/,4%[57.5 µM]
Cc1nc2c(-c3ccccc3)c(C)nn2c(C)c1CCC(=O)Nc1ccccc1F,60*,?,-10%,-37%,9%
CCCCN(CC)CCNC(=O)c1c(C)oc2ncnc(N3CCOCC3)c12,-6,8%,14%,-2%,1%
COc1ccc(C)cc1NC(=O)Cn1c(=O)cc(C)c2c(C)nn(C)c21,-4,2µM*,-10%,-94%,9%
Cc1cc2oc(C(=O)Nc3ccc(S(=O)(=O)Nc4ncccn4)cc3)cc(=O)c2cc1C,10,-9%,3%,8%,2%
COc1ccc(NS(=O)(=O)c2ccc3c(c2)n(C)c(=O)c(=O)n3C)cc1Cl,10,-18%,-16%,-22%,15%
CCOc1ccc(CCNC(=O)c2ccc(C(=O)c3ccccc3)cc2)cc1OCC,/,/,/,/,-2%
Cc1ccc2nc(N3CCN(c4cccc(C(F)(F)F)c4)CC3)c3nnnn3c2c1,1,/,/,/,/
CCOC(=O)c1cccc(NC(=O)Cn2ncc3c(=O)oc4ccccc4c32)c1,4,3%,0%,-2%,1%
O=C(NCCc1ccccc1)C(=O)NCC(c1cccnc1)N1CCN(c2ccc(F)cc2)CC1 (centres undefined),8,14µM*,-2%,-49%,-4%
Cc1ccc(NC(=O)C2CCN(S(=O)(=O)c3c(C)noc3/C=C/c3ccco3)CC2)cc1C,-27,?,-9%,-24%,-1%
O=C(Nc1ccc(C(F)(F)F)cn1)N1CCN(c2ncccc2C(F)(F)F)CC1,/,/,1%,/,3%[57.5 µM]
Cc1ccc(C(=O)Nc2nnc(SCc3cc(=O)c4c(C)ccc(C)c4[nH]3)s2)cc1,71*,?,-26%,-27%,-17%
Cc1ccc(S(=O)(=O)N(CC(O)Cn2c3ccccc3c3ccccc32)c2cccc(C(N)=O)c2)cc1 (centres undefined),86*,?,?,-51%,1%
SMILES,GPR32 ag,HTT prom inh,FH mod,HTT-AS promoter,NTMT1 inh
C/C(=N/NC(=O)c1ccncc1)C(=O)O,-37,4%,1%[53.3 µM],0%,26%[57.5 µM]
COc1cc(=C2C=c3ccccc3=N2)[nH]/c1=C/c1[nH]c(C)cc1C,/,/,/,/,40µM*
C[C@H](Oc1cc(-n2cnc3ccc(CN4CCN(C)CC4)cc32)sc1C(N)=O)c1ccccc1C(F)(F)F,/,/,-2%,/,25µM*
COc1ccc(-c2noc(CSc3nnc(C)n3-c3ccc(C)cc3)n2)cc1OC,2,?,-5%,-37%,-15%
CN(C/C=C/c1ccccc1)Cc1cccc2ccccc12,117*,-8%,-2%[53.3 µM],-26%,?
CN(C)C(=O)C1CCN(c2nc(-c3ccc(Br)cc3)cs2)CC1,/,/,/,/,-5%[57.5 µM]
COc1ccc(-c2nc(C)c(CCNC(=O)Cc3ccc(F)cc3)s2)cc1OC,11,-17%,-7%,-7%,-24%
C[C@H]1NCc2cc(-c3ccc4c(=O)c(C(=O)O)cn(C5CC5)c4c3OC(F)F)ccc21,-6,-5%[25.2 µM],4%[20.6 µM],-7%[25.1 µM],?
CCOC(=O)C1=C(C)NC(C)=C(C(=O)OC)C1c1cccc(Cl)c1Cl (centres undefined),110*!,-10%,?,-18%,38%[57.5 µM]
O=C(Nc1ccccc1)Nc1nnc(-c2ccncc2)s1,/,/,/,/,-5%[57.5 µM]
Cc1cc(C)cc(C(=O)Nc2ccc(-c3cn4cccnc4n3)cc2)c1,103*,-12%,2%,-22%,?
Cc1oc2ncn(CC(C)C)c(=O)c2c1C(=O)NC(C)c1ccccc1 (centres undefined),-8,-9%,-11%,-32%,-2%
CNC1CCC(N(Cc2cccc(-c3ccncc3)c2)C(=O)c2sc3ccccc3c2Cl)CC1 (centres undefined),/,-17%,1%,-25%,35µM*!
O=C(Cn1c(=O)n(-c2ccccc2)c(=O)c2c3c(sc21)CCCC3)Nc1cccc(F)c1,-18,-10%,-7%,-6%,-3%
CCOc1cccc(C(=O)Nc2ccc3oc(-c4ccncc4)nc3c2)c1,?,?,-6%,-25%,-1%
CCCCc1nn2c(=O)cc(COC(=O)c3cccc(NC(=O)CCc4ccccc4)c3)nc2s1,-7,72%,-10%,0.25µM*,3%
Cc1cc(O[C@@H](CCC(F)(F)F)c2ccc(C(=O)NCCC(=O)O)cc2)cc(C)c1-c1ccc(C(C)(C)C)cc1,/,/,/,/,32µM*
Cc1ccc(Nc2c(-c3ccc(C)o3)nc3cccc(C)n23)cc1,-21,10%,?,?,7.9µM*
CN1CCN(c2ccc(-c3nc(-c4ccccc4)no3)cc2[N+](=O)[O-])CC1,83*,?,-10%,-90%,1%
C[C@@H]1CC[C@@]2(OC1)O[C@H]1C[C@H]3[C@@H]4CC=C5C[C@@H](O)CC[C@]5(C)[C@H]4CC[C@]3(C)[C@H]1[C@@H]2C,/,/,-1%[53.3 µM],/,10%[29.8 µM]
